Measured values from the supplement of paper PMC3334620.
Whole data set: some 33,000 sequences, median “E-score (-0.5 to 0.5)” near -0.041, cut for the highest 2% near 0.37. Many of the other results were omitted from the sample, so the highest values are more common in it than they were.

Biological target: T1, Ecm22 (UniProt Q05958)
T1 sequence: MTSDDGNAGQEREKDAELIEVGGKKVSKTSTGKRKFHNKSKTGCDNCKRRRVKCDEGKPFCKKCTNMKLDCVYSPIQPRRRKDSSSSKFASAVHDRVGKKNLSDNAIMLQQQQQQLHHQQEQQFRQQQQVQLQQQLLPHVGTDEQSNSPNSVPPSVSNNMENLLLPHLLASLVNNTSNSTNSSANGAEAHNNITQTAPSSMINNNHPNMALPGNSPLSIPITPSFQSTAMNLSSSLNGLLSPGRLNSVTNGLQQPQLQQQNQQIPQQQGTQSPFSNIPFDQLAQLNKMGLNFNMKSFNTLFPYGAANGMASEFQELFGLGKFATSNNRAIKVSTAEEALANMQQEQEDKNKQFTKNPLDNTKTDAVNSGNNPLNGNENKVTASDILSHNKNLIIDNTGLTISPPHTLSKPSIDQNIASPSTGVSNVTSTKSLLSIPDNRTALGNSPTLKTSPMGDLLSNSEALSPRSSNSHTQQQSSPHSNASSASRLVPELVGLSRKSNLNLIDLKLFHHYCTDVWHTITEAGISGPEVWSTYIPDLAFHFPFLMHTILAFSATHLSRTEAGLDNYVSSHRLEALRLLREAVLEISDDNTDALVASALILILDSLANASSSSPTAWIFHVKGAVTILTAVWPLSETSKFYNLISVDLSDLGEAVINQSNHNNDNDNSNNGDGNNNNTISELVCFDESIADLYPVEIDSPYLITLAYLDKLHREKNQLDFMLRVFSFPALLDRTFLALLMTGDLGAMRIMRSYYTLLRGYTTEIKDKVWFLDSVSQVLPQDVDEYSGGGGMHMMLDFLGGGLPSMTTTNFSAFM
Assay: PBM E-score (8-mer binding enrichment) (E-score (-0.5 to 0.5)); higher = stronger / more preferred TF binding
Details: protein concentration: 200 nM; construct: GST-full length
How it was run: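 For each ungapped eight-base word taken together with its reverse complement, the Universal PBM Analysis Suite assigned an E-score. Binding data came from GST-tagged yeast transcription factors, applied at about 100-200 nM, on universal all-10-mer Agilent arrays made double-stranded by primer extension. Fluorescent anti-GST marked bound protein, and scans were normalised with masliner.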

Row | Sequence | PBM E-score
1 | CGTACCCA | 0.406
2 | CGTACCTA | 0.441
3 | AAACGTGG | 0.133
4 | CAATACGA | 0.403
5 | CGCAACGC | 0.0974
6 | ACTCACGG | 0.034
7 | AGTACGAG | 0.456
8 | ATGGACTG | -0.151
9 | GATACGTA | 0.253
10 | AGGCCCAT | -0.148
11 | CATGGCGC | -0.137
12 | ACGTCTTC | -0.126
13 | AGACAGAA | -0.0147
14 | AGAGGGTA | -0.0925
15 | CTGGGAAC | 0.132
16 | GAAACGGC | 0.2
17 | CCGTATAA | 0.473
18 | ACGCCCAG | -0.143
19 | GACGAAAA | 0.196
20 | ATGCGAGA | 0.302
21 | AGACTTAT | -0.104
22 | CGTAATGC | 0.162
23 | AGGTCTAT | 0.0387
24 | ATCCCAGC | -0.0508

Row | Sequence | PBM E-score
25 | CTGCGAGC | 0.0428
26 | ACCATAGC | -0.261
27 | GGAGTTGA | 0.0109
28 | ACGACCAG | 0.319
29 | AGACGAGC | 0.211
30 | AATTCGTG | -0.036
31 | TCTGCTCA | -0.168
32 | AGGTCGTC | 0.106
33 | GGAAAATA | 0.0993
34 | ACCGTACT | 0.285
35 | GTTAAACA | 0.00429
36 | CGGACGAG | -0.0963
37 | ATATACGA | 0.49
38 | CAAACGAG | 0.463
39 | GAATACTA | 0.141
40 | TGTGTCAA | -0.0896
41 | CCACGTTA | 0.0599
42 | CTACCAAG | -0.23
43 | AATCGTCT | 0.0505
44 | ATAGTGAT | 0.176
45 | CCTTTAAG | -0.259
46 | ACGAAAGG | 0.33
47 | CCACAGTC | -0.189
48 | CTCGGCAA | 0.106

Row | Sequence | PBM E-score
49 | CCATATCC | -0.0494
50 | GGAACGCC | 0.051
51 | AATACCGG | -0.042
52 | CTTTGGCA | -0.144
53 | AAATGCGC | -0.0587
54 | CAGTCGTA | 0.418
55 | CAAGGTGC | -0.235
56 | GGTTCCAC | -0.237
57 | TAACGATA | 0.367
58 | CAATTGAC | -0.0565
59 | CTCGTAGA | 0.376
60 | CAGCCTCA | -0.00094
61 | ACCGGACA | -0.108
62 | AGCCGGAT | -0.0402
63 | CTCTTAAC | 0.0664
64 | TCGCATAA | 0.388
65 | TGGCACCA | -0.213
66 | GACGAGGA | 0.175
67 | AACCCGGC | 0.11
68 | ACGTTCCG | 0.259
69 | AATCCATT | 0.0189
70 | GTAACGAC | 0.289
71 | GGCTACAA | 0.042
72 | AGCAATAA | -0.127

Row | Sequence | PBM E-score
73 | CGGCGTAG | -0.00106
74 | CCAAGACA | -0.257
75 | CCCGTTCC | 0.447
76 | AACGCTTG | -0.121
77 | ACTCAACC | -0.0151
78 | GGAACGAC | 0.491
79 | GTGTCGGA | 0.0575
80 | CGCCGTTC | 0.362
81 | CTACGGTC | 0.0518
82 | CTTCGTCA | 0.117
83 | TATACGCA | 0.415
84 | CGTTTATA | 0.426
85 | CGTTTAAC | 0.465
86 | AACGACCC | 0.386
87 | AGGATTAG | -0.0677
88 | CGTGCGTA | 0.233
89 | CGTACACG | 0.382
90 | ATTTTCCA | -0.0726
91 | CATAAACA | -0.0236
92 | AACGGGCT | 0.16
93 | ATCGTTAC | 0.264
94 | ATTCTGGG | -0.192
95 | AGTAAACA | 0.0411
96 | ATCCTACC | -0.186

Row | Sequence | PBM E-score
97 | CGCGCGGC | 0.225
98 | CGTTTAAA | 0.453
99 | CGTAAACC | 0.366
100 | GAAACAAA | -0.0214
101 | GGCGTAAC | -0.0339
102 | AAATTGAA | -0.166
103 | ACCCTACG | -0.142
104 | CTTCGTAC | 0.477
105 | CCGTACAG | 0.388
106 | CGAAGGCG | 0.124
107 | CCGTATAC | 0.456
108 | ACTTTGGG | -0.263
109 | TCTATGCA | -0.148
110 | AATACGAC | 0.429
111 | GGTTCCGA | -0.00514
112 | ACGAGGTG | 0.397
113 | ATGGAACA | -0.322
114 | ACTGGCCA | -0.206
115 | ATCGTAGA | 0.272
116 | GCGAACGC | 0.138
117 | AGAGGGGG | -0.0644
118 | CACGACGC | 0.119
119 | CGTGCGCA | -0.0738
120 | CAGTTTAG | -0.0933

Row | Sequence | PBM E-score
121 | ACTCCGGC | 0.0584
122 | ATGCACCG | -0.0745
123 | ACAGGTCC | -0.142
124 | CCTCATAG | -0.183
125 | AGCGTGGG | -0.0957
126 | GTCCTGGA | -0.225
127 | ACGCTACA | -0.0355
128 | AACGGCGT | 0.242
129 | GGAACGAA | 0.489
130 | ACCTTAAC | 0.0365
131 | CGTACTAG | 0.342
132 | CACGTACG | 0.338
133 | CCCCTCGG | 0.266
134 | CCGAGGAC | 0.207
135 | AATCTCGT | 0.386
136 | AAGAGCTG | -0.264
137 | CACGAGCG | 0.201
138 | CAACGAGC | 0.336
139 | ATCGTATC | 0.418
140 | CGTTGGAG | -0.14
141 | CGCTAAGA | 0.149
142 | CGGCGTTA | 0.0563
143 | AAGTACGC | 0.0885
